From PubChem BioAssay AID1159580 (chemical genetic matrix, 2015)
Several values for one entry are separate records, joined by “and”; a condition that tells them apart may be missing. Identical values can stand only once. The campaign covered roughly 5,500 compounds. About 2,000 (36%) were called active. Roughly 18% stayed inconclusive and do not appear here. No stated cut-off is given here; in the data, active means normalized growth mostly below about 0.91 (no sharp cut-off); inconclusive means no clear call, values can overlap the other calls; inactive means mostly above about 0.92. The list shows a part of the results.

Test: chemical genetic growth profiling, strain panel (AID 1159580);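 further: tested at 20 µM; growth read once vehicle control cultures reached saturation at 30 °C; 1 = growth at the plate median or of vehicle wells; lower values mean less growth of the strain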
Settings: growth OD
[1] = S. cerevisiae deletion strains, locus YDL101C, strain DUN1, hits give low values
[2] = S. cerevisiae deletion strains, locus YGR052W, strain FMP48, hits give low values
[3] = S. cerevisiae deletion strains, locus YHR030C, strain SLT2, hits give low values
[4] = S. cerevisiae deletion strains, locus YHR079C, strain IRE1, hits give low values
[5] = S. cerevisiae deletion strains, locus YHR082C, strain KSP1, hits give low values
[6] = S. cerevisiae deletion strains, locus YJL095W, strain BCK1, hits give low values
[7] = S. cerevisiae deletion strains, locus YJR066W, strain TOR1, hits give low values
[8] = S. cerevisiae deletion strains, locus YKL203C, strain TOR2, hits give low values
[9] = S. cerevisiae deletion strains, locus YLR113W, strain HOG1, hits give low values
[10] = S. cerevisiae deletion strains, locus YNL183C, strain NPR1, hits give low values
[11] = S. cerevisiae deletion strains, locus YNL207W, strain RIO2, hits give low values
[12] = S. cerevisiae deletion strains, locus YOR119C, strain RIO1, hits give low values
[13] = S. cerevisiae deletion strains, locus YOR231W, strain MKK1, hits give low values
[14] = S. cerevisiae deletion strains, locus YPL256C, strain CLN2, hits give low values

Measured: normalized growth

N#Cc1ccc(Oc2sccc2[N+](=O)[O-])cc1
inactive: S. cerevisiae deletion strains, locus YAR019C, strain CDC15, hits give low values 0.937 | S. cerevisiae deletion strains, locus YBL105C, strain PKC1, hits give low values 0.978 | S. cerevisiae deletion strains, locus YBR135W, strain CKS1, hits give low values 0.946 | S. cerevisiae deletion strains, locus YBR136W, strain MEC1, hits give low values 0.971 | S. cerevisiae deletion strains, locus YBR160W, strain CDC28, hits give low values 0.992 | S. cerevisiae deletion strains, locus YDL017W, strain CDC7, hits give low values 0.985 | S. cerevisiae deletion strains, locus YDL028C, strain MPS1, hits give low values 0.978 | [1] 0.959 | S. cerevisiae deletion strains, locus YDL108W, strain KIN28, hits give low values 0.97 | S. cerevisiae deletion strains, locus YDL132W, strain cdc53, hits give low values 0.942 | S. cerevisiae deletion strains, locus YDL214C, strain PRR2, hits give low values 0.901 | S. cerevisiae deletion strains, locus YDR052C, strain DBF4, hits give low values 0.975 | S. cerevisiae deletion strains, locus YDR054C, strain cdc34, hits give low values 0.907 | S. cerevisiae deletion strains, locus YDR226W, strain ADK1, hits give low values 0.98 | S. cerevisiae deletion strains, locus YDR477W, strain SNF1, hits give low values 0.888 | S. cerevisiae deletion strains, locus YER123W, strain YCK3, hits give low values 0.748 | S. cerevisiae deletion strains, locus YER133W, strain GLC7, hits give low values 0.847 | S. cerevisiae deletion strains, locus YFL009W, strain cdc4, hits give low values 0.908 | S. cerevisiae deletion strains, locus YFL029C, strain CAK1, hits give low values 0.907 | S. cerevisiae deletion strains, locus YFR003C, strain YPI1, hits give low values 0.975 | S. cerevisiae deletion strains, locus YFR019W, strain FAB1, hits give low values 0.924 | S. cerevisiae deletion strains, locus YFR028C, strain CDC14, hits give low values 0.953 | S. cerevisiae deletion strains, locus YGR040W, strain KSS1, hits give low values 0.867 | [2] 0.879 | S. cerevisiae deletion strains, locus YGR092W, strain DBF2, hits give low values 0.769 | [3] 0.942 | [4] 0.955 | [5] 0.934 | S. cerevisiae deletion strains, locus YHR205W, strain SCH9, hits give low values 0.894 | S. cerevisiae deletion strains, locus YIL147C, strain SLN1, hits give low values 0.969 | [6] 0.825 | S. cerevisiae deletion strains, locus YJL128C, strain PBS2, hits give low values 0.923 | S. cerevisiae deletion strains, locus YJL157C, strain FAR1, hits give low values 0.883 | S. cerevisiae deletion strains, locus YJR016C, strain ILV3, hits give low values 0.946 | S. cerevisiae deletion strains, locus YJR066W, strain TOR1 (second series), hits give low values 0.821 | [7] 0.907 | S. cerevisiae deletion strains, locus YKL048C, strain ELM1, hits give low values 0.95 | S. cerevisiae deletion strains, locus YKL067W, strain YNK1, hits give low values 0.895 | S. cerevisiae deletion strains, locus YKL101W, strain HSL1, hits give low values 0.927 | S. cerevisiae deletion strains, locus YKL193C, strain SDS22, hits give low values 0.941 | [8] 0.911 | S. cerevisiae deletion strains, locus YLR133W, strain CKI1, hits give low values 0.933 | S. cerevisiae deletion strains, locus YLR403W, strain SFP1, hits give low values 0.863 | S. cerevisiae deletion strains, locus YML070W, strain DAK1, hits give low values 0.869 | S. cerevisiae deletion strains, locus YMR001C, strain CDC5, hits give low values 0.935 | S. cerevisiae deletion strains, locus YMR205C, strain PFK2 (second series), hits give low values 0.899 | S. cerevisiae deletion strains, locus YMR277W, strain FCP1, hits give low values 0.92 | S. cerevisiae deletion strains, locus YNL006W, strain LST8, hits give low values 0.932 | S. cerevisiae deletion strains, locus YNL020C, strain ARK1, hits give low values 0.934 | S. cerevisiae deletion strains, locus YNL161W, strain CBK1, hits give low values 0.956 | [10] 0.856 | [11] 0.956 | S. cerevisiae deletion strains, locus YNL222W, strain SSU72, hits give low values 0.957 | S. cerevisiae deletion strains, locus YNL307C, strain MCK1 (second series), hits give low values 0.918 | S. cerevisiae deletion strains, locus YOL078W, strain AVO1, hits give low values 0.914 | S. cerevisiae deletion strains, locus YOL136C, strain PFK27, hits give low values 0.901 | S. cerevisiae deletion strains, locus YOR061W, strain CKA2, hits give low values 0.886 | [12] 0.925 | [13] 0.837 | S. cerevisiae deletion strains, locus YOR329C, strain SCD5, hits give low values 0.977 | S. cerevisiae deletion strains, locus YPL031C, strain PHO85, hits give low values 0.876 | S. cerevisiae deletion strains, locus YPL153C, strain RAD53, hits give low values 0.866 | S. cerevisiae deletion strains, locus YPL204W, strain HRR25, hits give low values 0.872 | S. cerevisiae deletion strains, locus YPL209C, strain IPL1, hits give low values 0.98 | [14] 1.05 | S. cerevisiae deletion strains, locus YPR025C, strain CCL1, hits give low values 0.971 | S. cerevisiae deletion strains, locus YPR106W, strain ISR1, hits give low values 0.96 | S. cerevisiae deletion strains, locus YPR111W, strain DBF20, hits give low values 0.993 | S. cerevisiae deletion strains, strain NNK1, hits give low values 0.971 | S. cerevisiae deletion strains, strain TSCII, hits give low values 0.921
active: [9] 0.76

CCOC(=O)c1ccc(Oc2sccc2[N+](=O)[O-])cc1
inactive: S. cerevisiae deletion strains, locus YDR150W, strain NUM1, hits give low values 0.866 | [2] 0.872 | [5] 0.878 | [6] 0.772 | S. cerevisiae deletion strains, locus YJL187C, strain SWE1, hits give low values 1.02 | [7] 0.876 | S. cerevisiae deletion strains, locus YKL171W, strain NNK1, hits give low values 0.854 | [9] 0.735 | [10] 0.864 | [11] 0.862 | [12] 0.86 | [13] 0.869 | S. cerevisiae deletion strains, locus YPL055C, strain LGE1, hits give low values 0.84
active: S. cerevisiae deletion strains, locus YAL013W, strain DEP1, hits give low values 0.796 | S. cerevisiae deletion strains, locus YBR229C, strain ROT2, hits give low values 0.817 | [1] 0.77 | S. cerevisiae deletion strains, locus YEL061C, strain CIN8, hits give low values 0.442 | S. cerevisiae deletion strains, locus YGR078C, strain PAC10, hits give low values 0.811 | [3] 0.167 and 0.769 | [4] 0.852 | S. cerevisiae deletion strains, locus YHR087W, strain rtc3, hits give low values 0.848 | S. cerevisiae deletion strains, locus YJR043C, strain POL32, hits give low values 0.81 | S. cerevisiae deletion strains, locus YJR075W, strain HOC1, hits give low values 0.719 | S. cerevisiae deletion strains, locus YKL190W, strain CNB1, hits give low values 0.0675 | [8] 0.849 | S. cerevisiae deletion strains, locus YLR039C, strain RIC1, hits give low values 0.239 | S. cerevisiae deletion strains, locus YLR058C, strain SHM2 (second series), hits give low values 0.928 | S. cerevisiae deletion strains, locus YLR085C, strain ARP6, hits give low values 0.143 | S. cerevisiae deletion strains, locus YLR262C, strain YPT6, hits give low values 0.407 | S. cerevisiae deletion strains, locus YML094W, strain GIM5, hits give low values 0.747 | S. cerevisiae deletion strains, locus YMR219W, strain ESC1, hits give low values 0.848 | S. cerevisiae deletion strains, locus YMR263W, strain SAP30, hits give low values 0.867 | S. cerevisiae deletion strains, locus YNL153C, strain GIM3, hits give low values 0.849 | S. cerevisiae deletion strains, locus YNL298W, strain CLA4 (second series), hits give low values 0.241 | S. cerevisiae deletion strains, locus YNL322C, strain KRE1, hits give low values 0.931 | S. cerevisiae deletion strains, locus YNR030W, strain Alg12, hits give low values 0.341 | S. cerevisiae deletion strains, locus YOL006C, strain TOP1, hits give low values 0.102 | S. cerevisiae deletion strains, locus YPL241C, strain CIN2, hits give low values 0.446 | [14] 0.734 | S. cerevisiae deletion strains, locus YPR135W, strain CTF4, hits give low values 0.211 | S. cerevisiae strains, strain wild type, hits give low values 0.0898
